This is part of a sample that, as a whole, favours compounds with a hit. Of some 83,000 tested, about 20% had one in any assay.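 Treatment: one concentration, 48 hours, 96-well format. Scoring: percent growth, with anything below 10 considered active.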 Calls of active or inactive are those of the source.
Assays:
Assay in all cases: NCI-60 one-dose screen, 48 h (100 = growth as untreated, 0 = no growth, -100 = all killed)
Settings in all cases: 10 µM unless noted
[1] = system: SK-MEL-2 melanoma
[2] = system: EKVX NSCLC
[3] = system: SN12C renal
[4] = system: UO-31 renal
[5] = system: TK-10 renal
[6] = system: ACHN renal
[7] = system: CAKI-1 renal
[8] = system: A498 renal
[9] = system: CCRF-CEM leukemia
[10] = system: MOLT-4 leukemia

Measured: growth

O=C1C=C(O)C(=O)C(CC2=C(O)C(=O)C=C(O)C2=O)=C1O
inactive: [1] 104% | [2] 102% | [3] 97.8% | [4] 94.6% | [5] 106% | [6] 97.5% | [7] 104% | [8] 86.6% | [9] 115%

COc1cc2c(cc1-c1c(C)noc1C)ncc1nc(C3CCOCC3)n([C@H](C)COC(F)F)c12
active: [8] -13.5%
inactive: [1] 67% | [2] 50.4% | [3] 57% | [4] 15.7% | [5] 25.3% | [6] 34.6% | [7] 26.7% | [9] 48.3%

C=C1c2nc3ccccc3n2C=C(c2ccc(OC)cc2)N1Cc1ccccc1
inactive: [1] 57.7% | [2] 62.6% | [3] 98.7% | [4] 54.6% | [5] 118% | [6] 96.2% | [7] 101% | [8] 69.7% | [9] 78.9%

O=C(COc1cccc(/C=C2\COc3ccccc3C2=O)c1)Nc1nccs1
active: [9] -58.5%
inactive: [1] 65% | [2] 72.2% | [3] 78.4% | [4] 67.3% | [5] 64.2% | [6] 88.2% | [7] 83.5% | [8] 102%

C#Cc1cccc(NC(=O)c2ccccc2NC(=O)C=C)c1
inactive: [1] 104% [8.25 µM] | [2] 109% [8.25 µM] | [3] 94% [8.25 µM] | [4] 85.6% [8.25 µM] | [5] 81.1% [8.25 µM] | [6] 105% [8.25 µM] | [7] 97.3% [8.25 µM] | [8] 96.8% [8.25 µM] | [9] 106% [8.25 µM]

COc1cc2nnc3c4cccnc4[nH]c3c2cc1OC
active: [4] -52.8% | [6] -36.7% | [7] -14.7% | [9] -37.5%
inactive: [1] 80.1% | [2] 73.1% | [3] 33% | [5] 42.9% | [8] 106%

O=C(Cc1ccccc1Nc1c(Cl)cccc1Cl)NN1C(=O)/C(=C/c2ccc(Br)cc2)SC1=S
inactive: [1] 99.9% | [2] 98.5% | [3] 100% | [4] 90.9% | [5] 107% | [6] 104% | [7] 100% | [8] 107% | [9] 107%

N#C/C(=C\c1ccc(-c2cc(C(F)(F)F)ccc2Cl)o1)c1nc(-c2ccco2)cs1
inactive: [1] 103% | [2] 91.6% | [3] 99% | [4] 87.9% | [5] 121% | [6] 105% | [7] 86.2% | [8] 105% | [9] 103% | [10] 101%

CCOC(=O)c1c(CN2CCN(C)CC2)nc2ccc(Cl)cc2c1-c1ccccc1
inactive: [1] 80% | [2] 66.4% | [3] 92.8% | [4] 47.3% | [5] 82.6% | [6] 91.7% | [7] 52.8% | [8] 90.7% | [9] 37.7% | [10] 32.5%

COc1ccc2[nH]cc(-c3noc(C(=O)c4cn(C)c5ccc(F)cc45)n3)c2c1
inactive: [1] 94.7% | [2] 76.9% | [3] 93% | [4] 67.9% | [5] 113% | [6] 88.4% | [7] 81.5% | [8] 95.8% | [9] 99.2%

O=C1OCC2=C1C(c1ccncc1)c1cc3c(cc1N2CCO)OCO3 (stereo unspecified)
inactive: [1] 107% | [2] 101% | [3] 100% | [4] 94.7% | [5] 101% | [6] 105% | [7] 99.3% | [8] 90% | [9] 94%

N#Cc1c(N)n(CCNC(=O)c2ccccc2)c2nc3ccccc3nc12
inactive: [1] 90.3% | [2] 123% | [3] 120% | [4] 89.4% | [5] 102% | [6] 118% | [7] 115% | [8] 135% | [9] 133%

O=C1/C(=C(/c2ccccc2)N2CCOCC2)Cc2ccccc21
inactive: [1] 90.4% | [2] 38% | [8] 51.4% | [9] 22.6%
active: [3] -42.6% | [4] -47.8% | [5] -16.7% | [6] -39.6% | [7] -43.5%

CC1=NN(c2nc(-c3ccc(Cl)cc3)c(C#N)c(N3CCOCC3)n2)C(=O)C1
inactive: [1] 87.1% | [2] 88.8% | [3] 88.5% | [4] 71.9% | [5] 117% | [6] 73.6% | [7] 70.1% | [8] 58% | [9] 85.9%

CCOC(=O)n1cc(-c2nonc2-c2cn(C)c3ncccc23)c2ccccc21
inactive: [1] 90.1% | [2] 61.2% | [3] 87.1% | [4] 58.4% | [5] 98.3% | [6] 80.1% | [7] 58.1% | [8] 99% | [9] 86.6%

CSc1nc(Nc2cccc(NC(=O)/C(C#N)=C/c3c(Cl)cccc3Cl)c2)c(C#N)c(-c2cccc([N+](=O)[O-])c2)n1
inactive: [1] 52.8% | [2] 56.7% | [3] 44.6% | [4] 33.7% | [5] 99.6% | [6] 57.9% | [7] 24.5% | [8] 73.5% | [9] 43.3% | [10] 23.9%

NC(=O)c1cc(Br)ccc1NC(=O)/C=C/c1ccccc1
active: [9] 9.57%
inactive: [1] 47.7% | [2] 46.4% | [3] 48.3% | [4] 37.7% | [5] 98.7% | [6] 64.4% | [7] 53.2% | [8] 59.7% | [10] 36.8%

Cc1cc(C)nc(SC2=C(Nc3ccc(O)cc3)C(=O)N(Cc3ccccc3)C2=O)n1
inactive: [1] 96.1% [40 µM] | [2] 77.4% [40 µM] | [3] 94.3% [40 µM] | [4] 70.8% [40 µM] | [5] 110% [40 µM] | [6] 93.4% [40 µM] | [7] 64.4% [40 µM] | [8] 112% [40 µM] | [9] 39.1% [40 µM] | [10] 58% [40 µM]

CN(C)S(=O)(=O)c1cccc(-c2nc3sc4c(c3c(=O)[nH]2)CCCC4)c1
inactive: [1] 36.9% | [2] 56.1% | [3] 28.3% | [4] 29.6% | [6] 96.5% | [7] 65.5% | [9] 35.5%
active: [5] -20.5% | [8] -29.8%

COc1ccc(-c2cc(C(=O)N=Nc3c(O)[nH]c4ccc(Br)cc34)no2)cc1
inactive: [1] 97.6% | [2] 94.4% | [3] 93.6% | [4] 77.6% | [5] 124% | [6] 98.2% | [7] 84.1% | [8] 99.6% | [9] 102%

COc1cc(CNc2oc(-c3ccccc3)c(-c3ccccc3)c2C#N)cc(CN2CCN(C)CC2)c1O
active: [8] -7.97%
inactive: [1] 82.4% | [2] 65.6% | [3] 77.4% | [4] 51.5% | [5] 91.9% | [6] 65.7% | [7] 66% | [9] 45.6%

CC(=O)O[C@H]1CC[C@]2(C)[C@H]3CC=C4[C@@H]5CC(C)(C)CC[C@]5(C(=O)NCCNCCNCCN)CC[C@@]4(C)[C@]3(C)CC[C@H]2C1(C)C
active: [6] -25.4% | [9] -9.21% | [10] -13%
inactive: [1] 96.9% | [2] 81.9% | [3] 89.5% | [4] 79.1% | [5] 97.2% | [7] 77.8% | [8] 54.6%

COc1ccc(Nc2nc(SC)nc(-c3cccc([N+](=O)[O-])c3)c2C#N)cc1
inactive: [1] 94.9% | [2] 70.5% | [3] 64.5% | [4] 17.7% | [5] 84% | [6] 16.9% | [7] 63% | [8] 57.8% | [9] 114% | [10] 99.8%

O=CNc1ccc2c(c1)Cc1cccc(NC=O)c1-2
inactive: [1] 106% | [2] 80.4% | [3] 95.8% | [4] 78.8% | [5] 98.7% | [6] 85.8% | [7] 93% | [8] 105% | [9] 107%

Cc1ccc(/C=C2\SC(=S)N(CC(=O)NCCCN3CCOCC3)C2=O)cc1
inactive: [1] 107% | [2] 93.7% | [3] 92.1% | [4] 83.9% | [5] 117% | [6] 90.5% | [7] 89.4% | [8] 96.1% | [9] 104%

NC(=O)c1cc(Cl)ccc1NC(=O)/C=C/c1ccccc1
inactive: [1] 57.7% | [2] 41% | [3] 49% | [4] 41.3% | [5] 45.1% | [6] 59.8% | [7] 56.5% | [8] 54.1%
active: [9] 3.8%

O=C(CN(C(=O)Cn1c(=O)n2nnnc2c2ccccc21)c1ccccc1C(F)(F)F)Nc1ccc(C(F)(F)F)cc1
inactive: [1] 105% | [2] 101% | [3] 100% | [4] 81.1% | [5] 111% | [6] 102% | [7] 99.2% | [8] 116% | [9] 107% | [10] 104%

— PubChem BioAssay (NCI)
